Source: PubChem
This is a sample that favours compounds with a hit; in the whole collection about 4.1% have one here.
BoNT A protease: BoNT A light chain protease inhibition; multiplex microsphere protease substrate cleavage, flow cytometry; inhibition, % at 10 µM; 360,000 compounds, 0.17% hits
BoNT-F LC inh: inhibitors of Botulinum neurotoxin F light chain protease. Multiplex microsphere protease cleavage assay, flow cytometry. inhibition, % at 10 µM. 360,000 compounds, 0.22% hits; in the data active means inhibition above about 35%, passing the limit was not always enough; inconclusive means no clear call, values can overlap the other calls
MazEF act: MazEF (E. coli) toxin RNase activation. P0AE70. FAM/BHQ RNA-DNA oligo cleavage fluorescence, 5 h. activation, % at 20 µM. 350,000 compounds, 0.32% hits. AID 504720; in the data active means activation above about 50%
Autofluor counter: flagged as autofluorescent in microsphere protease counterscreen; compound autofluorescence counterscreen, microsphere flow cytometry; hits give high values; fluorescence intensity (test concentration not listed); 360,000 compounds, 3.1% hits; AID 624483; in the data active means fluorescence intensity above about 16000; inconclusive means no clear call, values can overlap the other calls
Anthrax LF inh2: inhibitors of Bacillus anthracis lethal factor protease. P15917. multiplex microsphere protease cleavage assay, LF. inhibition, % at 10 µM. 360,000 compounds, 0.12% hits
VHR inh abs: blocks human VHR1 dual specificity phosphatase | 290,000 compounds, 0.52% hits | P51452 | AID 1654 | recombinant VHR phosphatase, pNPP absorbance | inhibition, % at 13.3 µM; in the data active means inhibition above about 50%
Of the large screens only hits and unclear results are named; the others gave an inactive call. Unless noted, no stated cut-off is given here; in the data, active means inhibition above about 30%; inconclusive means no clear call, values can overlap the other calls; inactive means below that.

Cc1cc(C=C2C(=O)CCCC2=O)c(C)n1-c1ccccc1	none
O=C(c1ccc(S(=O)(=O)N2CCC(c3nc4ccccc4s3)CC2)cc1)N1CCOCC1	Autofluor counter 23501
CN(C)CCCNS(=O)(=O)c1ccc(NC2CCCCCC2)c([N+](=O)[O-])c1	VHR inh abs 52.0
O=C(NCCCn1ccnc1)Nc1ccc(Cl)cc1	BoNT A protease inconclusive, Autofluor counter 24742
O=C(Nc1nc(-c2ccc(Cl)cc2)cs1)C1CCCO1 (configuration not stated)	none
Cc1ccc(/C(N)=N/OC(=O)CCC2CCCC2)cc1	none
COc1ccc(/C=c2\s/c(=C/C(=O)c3ccc(C)cc3)[nH]c2=O)c(OC)c1	MazEF act active
COc1ccc(NC(=O)C(CC(=O)O)Cc2ccc(Br)cc2)cc1 (configuration not stated)	BoNT-F LC inh inconclusive
O=[N+]([O-])c1cc(Br)c(O)c(/C=N/Nc2nnnn2-c2cccc3ccccc23)c1	Autofluor counter 22718
CCCC(=O)OC1CC(C)N(C(=O)c2ccccc2)c2ccc(C)cc21 (configuration not stated)	none
Cc1cc(=O)n2nc(N3CCC(C(=O)Nc4cccc(Cl)c4C)CC3)sc2n1	none
COc1ccccc1-c1nnc(SCc2nc3ccccc3[nH]2)n1C	none
COc1cccc(C(=O)Nc2c(F)c(F)c(F)c(F)c2F)c1	Autofluor counter 20193
CC(C)c1nnc(N2C(=O)C(O)=C(C(=O)c3cccs3)C2c2ccccc2)s1 (configuration not stated)	MazEF act 172
CCCOc1ccc(F)cc1-c1cc(C(=O)Nc2ccc(C(C)C)cc2)[nH]n1	none (no result: MazEF act, VHR inh abs)
COCCN(CC(=O)Nc1cccc(C)c1C)C(=O)c1cc2c(s1)CCC2	none (no result: VHR inh abs)
COc1ccccc1C1c2ccc3ccccc3c2Oc2ncn(CCN(C)C)c(=N)c21 (configuration not stated)	none
CCN1CCCC1CNC(=O)CCNC(=O)c1cc(OC)c(OC)c(OC)c1 (configuration not stated)	none
O=C(CN1CCC(NC(=O)c2ccc(F)cc2)CC1)NCc1ccccc1F	Autofluor counter 17206
CC(=O)N1CCN(C(=O)COc2ccc(N(C)S(=O)(=O)c3cccs3)cc2)CC1	none
COc1ccc(-c2csc(NC(=O)c3ccc(OCC(=O)N4CCOCC4)c(OC)c3)n2)cc1OC	none
COc1ccc(C2C(C(=O)c3cccs3)=C(O)C(=O)N2c2nnc(C)s2)cc1OC (configuration not stated)	MazEF act 69
CC1CCCC(C)N1C(=O)c1ccc(CS(=O)(=O)c2ccccc2)cc1 (configuration not stated)	VHR inh abs 53.4
CC1(C(=O)NCC(F)(F)F)CCN1C(=O)Cc1ccc(-c2ccccc2)cc1 (configuration not stated)	none (no result: MazEF act, VHR inh abs)
CC(=O)Nc1ccc(NC(=O)CSc2nnc(NC(=O)c3ccccc3F)s2)cc1	none (no result: VHR inh abs)
COc1ccc(S(=O)(=O)NCCC(=O)NCc2ccccc2)cc1	Autofluor counter 21763
Cc1nc(NCc2ccc3c(c2)OCO3)c2oc3ccccc3c2n1	none
CCOC(=O)/C=c1/s/c(=C/c2ccc3cc(OC)ccc3c2)c(=O)n1CC(=O)NCC1CCCO1 (configuration not stated)	MazEF act 80.0 (no result: VHR inh abs)
Cc1ccc(CNC(=O)CCNS(=O)(=O)c2ccc(C)cc2)cc1	BoNT-F LC inh inconclusive
CCCC(=O)N1CCCC1(C)C(=O)NCc1ccc(SC)cc1 (configuration not stated)	none (no result: MazEF act, VHR inh abs)
Cc1cccc2c1NC(=O)/C2=C\C(=O)c1cccs1	BoNT A protease inconclusive, Autofluor counter 23425
N#C/C(=C\c1ccco1)C(=O)Nc1ccc(S(N)(=O)=O)cc1	none
CCN(CC(=O)Nc1ccc(NC(C)=O)cc1)C(=O)c1ccc(=O)[nH]c1	none (no result: BoNT A protease, BoNT-F LC inh, Autofluor counter, Anthrax LF inh2)
COC(=O)c1ccc(C)c(NC(=O)c2nn(C)c(=O)c3ccccc23)c1	BoNT A protease inconclusive, Autofluor counter 22678
CCCCNCc1cc(Br)c(OCC(=O)N2CCOCC2)c(OC)c1	Autofluor counter 16518
Cc1nc2cc(-c3cccc(Cl)c3)nn2c(N2CCN(C(=O)c3ccco3)CC2)c1C	none (no result: BoNT A protease, BoNT-F LC inh, MazEF act, Autofluor counter, Anthrax LF inh2)
C#CCOc1ccc2ccccc2c1/C=C(/C#N)c1ccc(C(=O)O)cc1	BoNT-F LC inh inconclusive
O=C(NCCc1ccccc1)c1ccc(CS(=O)(=O)Cc2ccccc2F)o1	Autofluor counter 18882
N#Cc1ccsc1NC(=O)c1ccccn1	Autofluor counter 22222
CC1CC(C)(C)CC2(C1)NC(=O)N(CC(=O)N1CCN(S(=O)(=O)c3ccc(F)c(F)c3F)CC1)C2=O (configuration not stated)	none (no result: VHR inh abs)
COCCCNC(=O)C[C@H]1C[C@H](C(=O)N2CCOCC2)[C@@]2(C)c3[nH]c4cc(CCC(=O)N(C)C)ccc4c3CCN2C1=O	none (no result: VHR inh abs)
Cc1cc2nc(-c3cccc(Cl)c3)c(CC(C)(C)C)n2c(C)c1Br	none (no result: MazEF act, VHR inh abs)
CC(CC(=O)O)CC(=O)Nc1ccccc1C(=O)O (configuration not stated)	Autofluor counter 22711
O=C(N1CCN(c2ccccc2)CC1)C(F)(F)C(F)(F)F	Autofluor counter 19895
COC(=O)c1ccccc1NC(=S)NC(=O)CC(C)C	Autofluor counter 22351
CCOC(=O)c1cnn(-c2ccccc2)c1-c1ccncc1	none
O=C(O)c1ccc2[nH]c3c(c2c1)CSCC3	Autofluor counter 20934
O=C(CN1C(=O)c2ccccc2S1(=O)=O)Nc1ccc(S(=O)(=O)Nc2ncccn2)cc1	none (no result: VHR inh abs)
Cc1ccc(F)cc1C(=O)N1CCOCC1c1cc(C(=O)NCc2ccccc2)no1 (configuration not stated)	none (no result: MazEF act, VHR inh abs)
CC1CCCN(C(=O)C(=O)c2cn(CC(=O)N3CCCCCC3)c3ccccc23)C1 (configuration not stated)	BoNT A protease 35
COc1ccc(-n2nnnc2SCC(=O)NC2CCS(=O)(=O)C2)cc1 (configuration not stated)	BoNT-F LC inh inconclusive, Autofluor counter inconclusive, Anthrax LF inh2 inconclusive (no result: VHR inh abs)
Cn1cnc([N+](=O)[O-])c1Sc1nc(N)nc2c1ncn2C1CC(O)C(CO)O1 (configuration not stated)	none (no result: VHR inh abs)
Cn1c(CNC(=O)CNS(=O)(=O)c2ccc(Cl)cc2)cc(=O)n(C)c1=O	none
Cc1ccc(C(=O)Nc2ccc(Cl)cc2C(=O)c2ccccc2)cc1	Autofluor counter 23597 (no result: VHR inh abs)
Cc1ccc(CCNC(=O)C2CCCN(C(=O)N(C)C)C2)cc1 (configuration not stated)	Autofluor counter 25529
Cc1ccc(-c2ccc(CN3C(C(C)C)C(=O)N(Cc4cn(CCC5OCCO5)nn4)CCS3(=O)=O)cc2)c(C)c1 (configuration not stated)	none (no result: MazEF act, VHR inh abs)
Cc1ccc(C(=O)NCCC(=O)NCc2ccco2)cc1	VHR inh abs 54
Cc1ccc(CNC(=O)Cc2ccc(-c3ccccc3)cc2)cc1	Autofluor counter 25102
Cc1ccc(S(=O)(=O)Nc2cccc(C(=O)N3CCOCC3)c2)c(C)c1NS(C)(=O)=O	VHR inh abs 59
O=C(NCc1ccco1)c1ccc(Cl)c(S(=O)(=O)N2CCc3ccccc32)c1	VHR inh abs 56
O=Cc1c(NCc2cccc(F)c2)c2ccccc2[nH]c1=O	none
O=C(/C=C/c1ccc(Cl)cc1)NCCc1ccccc1	none
